Measurements reported in the supplement of paper PMC7184167.
Counter-ions that a name gives are not always drawn.

System: replication-induced senescent mouse newborn dermal fibroblasts (NBF)
Assay: relative cell viability of senescent cells (fraction); higher = less killing of senescent cells
Details: 1 µM; 3 days
Experimental: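 Replication-induced senescent newborn mouse skin fibroblasts (NBFs) in 24-well plates were treated with a Selleck FDA-approved drug library at 1 µM for 3 days.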

## Clc1cccc(Cl)c1NC1=NCCN1 [Clonidine HCl]
  relative cell viability: 1.04

## COc1ccc(-c2nc3cc(C4=NNC(=O)CC4C)ccc3[nH]2)cc1 (configuration not stated) [Pimobendan]
  relative cell viability: 0.639

## COc1cc2nccc(Oc3ccc(NC(=O)NC4CC4)c(Cl)c3)c2cc1C(N)=O [Lenvatinib (E7080)]
  relative cell viability: 0.123

## CNCc1ccc(-c2[nH]c3cc(F)cc4c3c2CCNC4=O)cc1
  relative cell viability: 0.0458

## N=C(N)NC(=N)N1CCOCC1 [Moroxydine HCl]
  relative cell viability: 0.965

## CCn1cc(C(=O)O)c(=O)c2cc(F)c(N3CCN(C)CC3)cc21 [Pefloxacin Mesylate]
  relative cell viability: 0.993

## O=C(c1cc(Cc2n[nH]c(=O)c3ccccc23)ccc1F)N1CCN(C(=O)C2CC2)CC1
  relative cell viability: 1.09
